Measured values published in PubChem BioAssay (NCI).
The panel holds about 83,000 compounds, 20% with a hit somewhere; the sample as a whole holds those more often.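 For each line, cells grew in 96-well plates with the test compound present at a single concentration for 48 hours.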 Active and inactive are the calls of the source. How the source made its calls: active means growth percent below 10; inactive means the rest.

tested on: TK-10 renal; experiment: NCI-60 one-dose screen, 48 h (100 = growth as untreated, 0 = no growth, -100 = all killed); conditions: 10 µM unless noted

Compound | growth
Brc1ccc(-c2n(Cc3ccc4ccccc4c3)c(-c3ccccc3)c(-c3ccccc3)[n+]2Cc2ccc3ccccc3c2)cc1 | -92.5% (active)
O=C1CCCc2cc(OCC(=O)N3CCCCC3)ccc2N1 | 104% (inactive)
COc1cc2c3c(n(CCCN4CCC[C@@H]4CO)c(=O)c2cc1OC)-c1cc2c(cc1C3=O)OCO2 | 91.4% (inactive)
CC(=O)c1c(N)c(C#N)cn1-c1ccc(Cl)cc1Cl | 160% (inactive)
Cc1ccc(C2CC(c3ccc(S(=O)(=O)NCCNc4nc(Nc5ccc(F)cc5)nc(N(C)C)n4)cc3)=Nc3c(N)nc(N)nc3N2)cc1 (stereo not drawn) | 96.5% (inactive)
Cc1ccc(C(=O)C(c2c[nH]c3ccccc23)c2c[nH]c3ccccc23)cc1 | 111% (inactive)
COc1cc(-c2nc3ccc(C)cc3[nH]2)ccc1OCc1nnc(-c2ccc(Br)cc2)o1 | 33.2% (inactive)
Nc1nnc(-c2c[nH]c3ccc(Br)cc23)c(-c2c[nH]c3ncc(Br)cc23)n1 | 33.1% (inactive)
Cc1ccc(-c2nc(C#N)c(S(=O)(=O)N3CCN(S(=O)(=O)c4ccc(Cl)cc4)CC3)o2)cc1 | 117% (inactive)
CCOC(=O)C1=C(N)N(c2ccccc2)C2=C(C(=O)CC(C)(C)C2)C1c1ccccc1Cl (stereo not drawn) | 100% (inactive)
Cc1ccc(C(=O)NN2C(=O)/C(=C/C=C/c3ccc([N+](=O)[O-])o3)SC2=S)cc1 | -98.3% (active)
CCCS(=O)(=O)N1CCCC(C(=O)Nc2nc3ccc(NC(=O)c4ccc(F)c(OC)c4F)cc3s2)C1 (stereo not drawn) | 75.3% (inactive)
O=C1CC(Sc2n[nH]c(-c3ccncc3)n2)C(=O)N1c1ccc(Br)cc1 (stereo not drawn) | 101% (inactive)
COc1ccc(NC(=O)Nc2ccc(OCc3ccc(F)cc3)cc2)cc1 | 82.4% (inactive)
COc1ccc(/C=C/c2nc3ccccc3n3c(-c4ccc(Cl)cc4)nnc23)cc1 | 106% (inactive)
CC1(C)CC[C@]2(C(=O)O)CC[C@]3(C)C(=CCC4[C@@]5(C)C[C@@H](O)[C@@H]6OC(c7ccccc7Br)OC[C@@]6(C)C5CC[C@]43C)C2C1 (stereo partly drawn) | 21% (inactive)
CC(=O)OCC1OC(OC2C(COC(C)=O)OC(n3cc(COc4ccc5ccc(=O)oc5c4)nn3)C(OC(C)=O)C2OC(C)=O)C(OC(C)=O)C(OC(C)=O)C1OC(C)=O (stereo not drawn) | 108% (inactive)

Compound | growth
COc1ccc(Cc2nn(CC(=O)N/N=C/c3ccc(F)cc3)c(=O)c3c(C)noc23)cc1 | -3.12% (active)
O=C(c1ccccc1)C(c1c[nH]c2ccccc12)c1c[nH]c2ccccc12 | 142% (inactive)
N=C1N=C(SCc2nc3ccccc3[nH]2)NC(=O)/C1=C/c1ccc(Cl)cc1 | 143% (inactive)
Cn1cc(-c2cc3nc(-c4c[nH]c5ccc(Cl)cc45)cc(N)n3n2)c2ccccc21 | -92.1% (active)
CC1(C)CC[C@]2(C(=O)O)CC[C@]3(C)C(=CCC4[C@@]5(C)C[C@@H](O)[C@@H]6OC(c7ccco7)OC[C@@]6(C)C5CC[C@]43C)C2C1 (stereo partly drawn) | 29.2% (inactive)
COc1ccc(C2CC(c3ccc(S(=O)(=O)NCCNc4nc(Nc5ccc(F)cc5)nc(N(C)C)n4)cc3)=Nc3c(N)nc(N)nc3N2)cc1 (stereo not drawn) | 107% (inactive)
O=C(Nc1ccccc1)N1CCN(c2cc(-c3cn(-c4ccccc4)nc3-c3cccc(O)c3)ccn2)CC1 | 129% (inactive)
CNS(=O)(=O)c1ccc(Nc2ccc(C(F)(F)F)cc2)c(-c2cn(C)cn2)c1 | 46.6% (inactive)
CCS(=O)(=O)N1CCCC(C(=O)Nc2nc3ccc(NC(=O)c4ccc(F)c(OC)c4F)cc3s2)C1 (stereo not drawn) | 83.8% (inactive)
COc1ccc(CCC2c3c(cc4c(c3OC)OCO4)CCN2C)cc1 (stereo not drawn) | -14.7% (active)
Nc1nc(-c2ccccc2)c(N=Nc2ccc([N+](=O)[O-])cc2Cl)s1 | 172% (inactive)
CN(C)c1nc(NCCNS(=O)(=O)c2ccc(C3=Nc4c(N)nc(N)nc4NC(c4ccccc4)C3)cc2)nc(Nc2ccc(F)cc2)n1 (stereo not drawn) | 65% (inactive)
N/C(=N\c1nc2ccccc2s1)NC(=O)Nc1ccc(Cl)cc1Cl | -84.9% (active)
CCCCn1c(O)c(N=Nc2nc(-c3cc4ccccc4oc3=O)cs2)c2cc(Br)ccc21 | 115% (inactive)
Cc1cccc(-c2nc(Nc3cccc(S(N)(=O)=O)c3)c3ccccc3n2)c1 | 73.7% (inactive)
Cn1cc(-c2cc(N)n3nc(-c4cn(C)c5ccccc45)cc3n2)c2cc(Br)ccc21 | -27.8% (active)
